USP2a inh = qHTS Assay for Inhibitors of Ubiquitin-specific Protease USP2a; Ubiquitin carboxyl-terminal hydrolase 2 (Homo sapiens), O75604; Potency, µM (series often up to 38.3 µM), hits mostly inhibitors; actives 0.1% (n = 60,000); AID 927, 2007; USP2a enzymatic assay, qHTS inhibition; further: nearly all actives have a fitted effect of over 60% in size
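USP2 core (20nM final) preincubated 30 min RT with compound, then Ub-PLA2 20nM and NBD C6-HPC 20uM final added; buffer 20mM Tris-HCl pH 8.0, 2mM CaCl2. Fluorescence Ex 460/Em 535 read at 0 and 2.5 h; normalized to NEM.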
BRCT inh green = qHTS Assay for Inhibitors of BRCT-Phosphoprotein Interaction (Green Fluorophore); Breast cancer type 1 susceptibility protein (Homo sapiens), P38398; BRCA1 BRCT-phosphopeptide binding, green fluorescence polarization; Potency, µM (top dose mostly 76.9 µM), actives largely listed as inhibitors; actives 0.05% (n = 75,000); AID 875, 2007
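Compounds were incubated for 12 min at room temperature with a complex of 100 nM fluorescein-tagged pBACH1 decapeptide and 250 nM His-tagged BRCT protein. Buffer was phosphate pH 7.3 with EDTA, DTT and Tween 20. Disruption of binding lowers the polarization signal.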
BRCT PPI red = qHTS Assay for Inhibitors of BRCT-Phosphoprotein Interaction (Red Fluorophore). Breast cancer type 1 susceptibility protein (Homo sapiens), P38398. BRCT-phosphopeptide binding, red fluorescence polarization. Potency, µM (titrated, usually from 76.9 µM), usual class: inhibitors. actives 0.03% (n = 75,000)
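Fluorescence polarization: 100 nM His-tagged BRCA1 BRCT with 100 nM TAMRA-labelled phospho-BACH1 decapeptide, phosphate buffer pH 7.3 with 150 mM NaCl, DTT, 0.01% Tween 20; 12 min RT. Binding inhibition seen as FP decrease.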
Of the large screens only hits and unclear results are named; the others gave an inactive call; ! = not active in a repeat. Sampled rows, rich in hits. Any-hit rate of the full collection: about 0.16%. The call rests on the fitted dose curve; in most records, active means well fitted inhibition curve with a large enough effect; inconclusive means small, poorly fitted or top-dose-only effect; inactive means no such curve, though single readings can be large or run the other way.

Cc1ccc(N(CC(=O)NCc2ccco2)C(=O)CCC(=O)Nc2ccccn2)cc1C	none
O=C1c2ccccc2-c2onc3ccc(NCCCn4ccnc4)c1c23	BRCT inh green 0.79µM, BRCT PPI red 0.63µM
O=C(C1=C(O)C(=O)N(CC2CCCO2)C1c1cccnc1)c1ccco1 (stereo not drawn)	none
COc1ccc(Oc2cn[nH]c2-c2ccc(O)cc2O)cc1	none
CCCc1ccc(Oc2cn[nH]c2-c2ccc(O)cc2O)cc1	USP2a inh 4µM
C=CC1=C(C)C2=NC1=CC1=NC(=CC3=NC(=CC4=NC(=C2)C(C)=C4CCC(=O)O)C(CCC(=O)O)=C3C)C(C=C)=C1C.[Zn]	BRCT inh green inconclusive, BRCT PPI red 32µM (no result: USP2a inh)
COC1=C(OC)C(=O)c2ccccc2C1=O	none
Cc1cc(OCC(O)CN2CCN(CCO)CC2)ccc1C(C)C (stereo not drawn)	none
CCOC(=O)c1ccc(NCc2ccc3c(c2)OCO3)cc1	USP2a inh 13µM
CC(C)c1nc2oc3c(=O)[nH]cnc3c2c2c1CCC2	USP2a inh 1.6µM
CN(C)CCCNCCCNC(=O)c1ccco1	none
CC(C)c1nc2oc3c(N4CCNCC4)ncnc3c2c2c1CCC2	none
Cc1ccc2c(c1)c1c3n2CCN[C@H]3CCC1	none
COc1cccc2c1C(=O)c1c(O)c3c(c(O)c1C2=O)C[C@@](O)(C(C)=O)C[C@@H]3O[C@H]1C[C@H](N)[C@H](O)[C@H](C)O1	BRCT PPI red 16µM (no result: USP2a inh)
O=C1C=CC2=C3c4cc(O)c(O)cc4CC3(O)COC2=C1O (stereo not drawn)	USP2a inh 10µM
[O-][n+]1onc2c1CCc1c-2nn(-c2ccccc2Cl)[n+]1[O-]	none
Cc1nc(NCCCn2ccnc2)c2ccccc2n1	none
O=C1C=C[C@@H](O)[C@H]2[C@@H]3C(=O)N(C4CCCCC4)C(=O)[C@@H]3CC[C@H]12	none (no result: USP2a inh)
CCCC(=O)c1ccc(N2CCN(S(=O)(=O)c3ccc(C)cc3)CC2)c(F)c1	none (no result: USP2a inh)
COc1ccc2noc3c2c1C(=O)c1ccccc1-3	BRCT inh green 3.2µM
COc1ccccc1-c1cc(C(=O)Nc2cc(C)on2)no1	none
CCCn1c(SCC(=O)Nc2sc(C)c(C)c2C(=O)OCC)nc2c1c(=O)n(C)c(=O)n2C	none
CCOC(=O)N1CCC(NC(=O)Cn2c3c(c(-c4ccccc4Cl)cc2=O)CCC3)CC1	none (no result: USP2a inh)
CCNc1ncc2ncc(=O)n(C[C@H]3CCCO3)c2n1	none
CCOC(=O)c1ccc(NC(=O)Nc2ccc3c(c2)OCCO3)cc1	none
O=C(NCC1CCCO1)c1sc(=S)n2c1[nH]c(=O)c1ccc(C(=O)N3CCCCC3)cc12 (stereo not drawn)	USP2a inh 2µM
Cc1ccc2c(c1)c1c(n2C)C(C(N)=O)CCC1 (stereo not drawn)	USP2a inh 6.3µM
O=C(CSc1nc2ccccc2[nH]1)Nc1ccccc1N1CCOCC1	none
O=c1oc2cc(O)ccc2s1	none
CC(=O)CC(=O)NC(=NC1CCCCC1)Nc1nc(C)cc(C)n1	none
Cc1ccc(-n2nc3c([n+]2[O-])CCc2c-3no[n+]2[O-])cc1	USP2a inh 2µM
CC(=O)Nc1ccc(Oc2cc(C#N)c(C#N)cc2N2CCCCCC2)cc1	none
Cc1ccc(NCC(O)C(O)C(O)CO)cc1C (stereo not drawn)	none
Cc1cc2nc3c(=O)[nH]c(=O)nc-3n(CC(O)C(O)C(O)CO)c2cc1C (stereo not drawn)	BRCT inh green 13µM!
CCCN(CCC)C(=O)C1CCN(c2cc(C)nc3c(-c4ccc(OC)c(OC)c4)c(C)nn23)CC1	none (no result: USP2a inh)
CCOc1ccccc1-n1c(SCC(=O)Nc2nccs2)nnc1-c1ccoc1C	none
O=C(NC1CCCCC1)c1sc(=S)n2c1[nH]c(=O)c1ccccc12	none

Screens: PubChem BioAssay, National Center for Advancing Translational Sciences (NCATS)
